SRC3 inh – human NCOA3 inhibition; HEK293 GAL4-SRC3 luciferase reporter, luminescence; 0.17% of 360,000 active; Q9Y6Q9; inhibition, % at 3.6 µM;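 active = inhibition above a per-campaign cutoff, the mean of all compounds plus 3 SD, cut at about 60% in these data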;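 also: higher means less SRC3-driven luciferase light from the GAL4 reporter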
NR5A2 inv ag – suppresses constitutive activity of human LRH-1. O00482. HEK293T StAR-luciferase reporter, LRH-1 transfected, 24 h. inhibition, % at 3.6 µM. 0.13% of 360,000 active;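 active = inhibition above the mean inhibition of all tested compounds plus 3 SD, cut at about 73% in these data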
SRC1 inh – human NCOA1 inhibition | HEK293 GAL4-SRC1 luciferase reporter, luminescence | 0.12% of 360,000 active | Q15788 | inhibition, % at 3.6 µM | AID 588354;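 active = inhibition above the campaign mean plus 3 SD, with each screening campaign given its own cutoff, cut at about 60% in these data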
Gli-Sufu block – blocks Gli-Sufu signaling in a luciferase reporter. Sufu-KO-LIGHT fibroblasts, Gli luciferase reporter luminescence. inhibition, % at 5 µM. 0.74% of 340,000 active. AID 588413;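 active = inhibition above about 55%, limit read from the data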
NR2F2 inh – inhibitors of human COUP-TFII (NR2F2); P24468; HEK293T NGFI-A luciferase reporter, luminescence; inhibition, % at 8.6 µM; 0.7% of 370,000 active;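 active = inhibition above a per-plate cutoff, mean inhibition of test wells between control levels plus 3 SD, cut at about 38% in these data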;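 also: cells cotransfected with COUP-TFII expression vector driving the NGFI-A reporter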
SRC2 inh – human SRC2 (NCOA2) inhibition. HEK293 GAL4-SRC2 luciferase reporter, luminescence. inhibition, % at 9 µM. 0.17% of 370,000 active. AID 651957;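 active = inhibition above the mean inhibition of all tested compounds plus 3 SD, set per campaign, cut at about 52% in these data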
VP16 Luc counter – counter-screen for COUP-TFII antagonists: inhibitors of VP16; 25% of 2,500 active; inhibition, % at 8.5 µM; HEK293 Gal4-VP16 luciferase reporter, luminescence; shares compounds with NR2F2 inh; in the data active = inhibition above about 13%
NR2F2 inh conf – confirmation of human COUP-TFII (NR2F2) inhibitors; shares compounds with NR2F2 inh; HEK293 NGFI-A luciferase reporter, luminescence; inhibition, % at 8.5 µM; 45% of 2,500 active; AID 687008;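 active = mean inhibition over three repeats above a set limit taken from the earlier primary screen, cut at about 38% in these data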
Large screens that a line does not name were inactive (follow-up assays come after a bar, where shown). This is a sample that favours compounds with a hit; in the whole collection about 1.3% have one here.

NS(=O)(=O)OCCCc1ccccc1	none
COc1ccccc1C(=O)Nc1nc2cc3c(cc2s1)OCCO3	none (no result: NR2F2 inh, SRC2 inh)
O=C1/C(=C\c2ccccc2)SC(=S)N1CCC(=O)N1CCCCC1CCO (stereo not drawn)	none
O=[N+]([O-])c1ccc(C[n+]2cccc3c4ccccc4ccc32)cc1	NR2F2 inh 58.2 | VP16 Luc counter inactive | NR2F2 inh conf inactive
COc1ccc(-c2ocnc2C(=O)NCc2nn(-c3ccccc3)nc2C)cc1	NR2F2 inh 60 | VP16 Luc counter inactive | NR2F2 inh conf 41
Cc1sc2ncnc(NCC(O)c3ccccc3)c2c1C (stereo not drawn)	NR2F2 inh 43 | VP16 Luc counter inactive | NR2F2 inh conf inactive
O=C(Nc1ccc(Cl)cc1)c1csc(COCCO)n1	none (no result: Gli-Sufu block)
COc1ccc(-c2cc(C)no2)cc1S(=O)(=O)NCCCN1CCN(c2ccccc2)CC1	none
S=C1NCN(CC2CC2)CN1	none (no result: SRC3 inh, NR5A2 inv ag, SRC1 inh, Gli-Sufu block)
COc1cc(CCN=Cc2cccc(OC)c2O)c([N+](=O)[O-])cc1OC	none (no result: SRC3 inh, NR5A2 inv ag, SRC1 inh, Gli-Sufu block)
Cc1ccc2nc(-c3ccc(Cl)cc3)c(Cc3ccsc3)n2c1	none (no result: SRC3 inh, NR5A2 inv ag, SRC1 inh, Gli-Sufu block)
CCOc1cc(CNCc2ccncc2)cc(Br)c1OCc1ccc(F)cc1	NR2F2 inh 39.5 | VP16 Luc counter inactive | NR2F2 inh conf inactive
O=C(Nc1ccncc1)c1ccc(Cl)c(S(=O)(=O)N2CCCC2)c1	NR2F2 inh 46.2 | VP16 Luc counter inactive | NR2F2 inh conf inactive
C#Cc1ccc(CN2CCC(C(=O)Nc3ccc(Oc4ccccc4)nc3)CC2)cc1	NR2F2 inh 49 | VP16 Luc counter inactive | NR2F2 inh conf inactive
Cc1ccc(-c2nnc(SCC(=O)Nc3ccccc3F)o2)cc1	NR2F2 inh 64, SRC2 inh 62 | VP16 Luc counter 24 | NR2F2 inh conf 40
CC1(C)CC(=O)C=C(c2ccccc2-c2cccc(C(N)=O)c2)C1=O	none (no result: SRC3 inh, NR5A2 inv ag, SRC1 inh, Gli-Sufu block)
CCOC(=O)c1ccccc1NC(=O)C(C)Oc1ccccc1 (stereo not drawn)	none
O=C(Sc1cccc2cccnc12)c1ccc(F)cc1	NR2F2 inh 42.8 (no result: SRC3 inh, NR5A2 inv ag, SRC1 inh, Gli-Sufu block) | VP16 Luc counter 46.7 | NR2F2 inh conf 43.7
COc1ccccc1N/C=C/c1onc(C)c1[N+](=O)[O-]	none
COCCn1c(SCC(=O)c2c(-c3ccccc3)n(C)c3ccccc23)nnc1-c1ccncc1	none
OCC1CCCN(c2nc(CN3CCCCC3)nc3scc(-c4ccccc4)c23)C1 (stereo not drawn)	none
CC(C)Oc1ccc(/C=C(\C#N)C(=O)NC2CC2)cc1	NR2F2 inh 82.4 | VP16 Luc counter inactive | NR2F2 inh conf inactive
Nc1ccc2c(c1)C(=O)c1ccccc1-2	none
COc1ccc([C@@]23Oc4cc(OC)cc(OC)c4[C@]2(O)[C@H](O)[C@H](C(=O)N(C)C)[C@H]3c2ccccc2)cc1	SRC3 inh 89.5, NR5A2 inv ag 99.5, SRC1 inh 90.3, Gli-Sufu block 76.8, NR2F2 inh 87.1, SRC2 inh 71.9 | VP16 Luc counter 20.3 | NR2F2 inh conf 73.9
O=C(OCc1ccc([N+](=O)[O-])cc1Cl)c1cnccn1	none
COc1ccc(/C=C/C(=O)Nc2ccccc2C)cc1S(=O)(=O)N1CCOCC1	NR2F2 inh 47.9 | VP16 Luc counter inactive | NR2F2 inh conf inactive
CCN(CC)CCNC(=O)c1ccc2c(c1NCCO)C(=O)c1ccccc1C2=O	SRC3 inh 62.8, NR2F2 inh 64.1 | VP16 Luc counter inactive | NR2F2 inh conf inactive
Cc1ccc(C)c(N2CCN(C(=O)C34CC5CC(C3)CC(n3nnc(C)n3)(C5)C4)CC2)c1	NR2F2 inh 47 | VP16 Luc counter inactive | NR2F2 inh conf inactive
CCCCCCCCCCCCN1CCSCCS1(=O)=O	none (no result: SRC3 inh, NR5A2 inv ag, SRC1 inh, Gli-Sufu block)
